Experimental data from the supplement of paper PMC6555819.

Experiments:
Test in all cases: PBM binding z-score (relative to random genomic background probes); higher = stronger binding; sequences stand for … in GC…GCGATTGACAGCGTAGAATGAAGG
[1] = system: RARb homodimer (NR concentration 270 nM)
How it was run: (§1)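 Custom Agilent 4×180K protein-binding microarrays carried double-stranded probes. Their 34-nt variable regions held direct-repeat seeds, single-nucleotide variants, half-site ablations and random human genomic background sequences. Arrays were incubated 1 h with ligand-free nuclear receptor dimers in PBS pH 7.4, 2% milk, 0.02% Triton X-100, 1 mM DTT, 0.2 mg/mL BSA and 0.4 mg/ml salmon testes DNA. Antibodies against each partner (one per run) detected binding, and scanned fluorescence was regression-normalized. Binding z-scores use random background probes as reference.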

[2] = system: RARg:RXRa (NR concentration 270 nM, RXRa partner concentration 90 nM)
How it was run: as §1

[3] = system: RARg homodimer (NR concentration 270 nM)
How it was run: as §1

[4] = system: RXRa DBDmut IVT, anti-RXR (DBD mutation: RXRa K156A/R161A, NR concentration 90 nM)
How it was run: as §1

[5] = system: RXRa homodimer (NR concentration 180 nM)
How it was run: as §1

[6] = system: THRa:RXRa (NR concentration 90 nM, RXRa partner concentration 90 nM)
How it was run: as §1

[7] = system: THRa homodimer (NR concentration 90 nM)
How it was run: as §1

[8] = system: VDR:RXRa (NR concentration 270 nM, RXRa partner concentration 90 nM)
How it was run: as §1

[9] = system: VDR homodimer (NR concentration 270 nM)
How it was run: as §1

Row | Sequence | PBM binding z-score [1] | PBM binding z-score [2] | PBM binding z-score [3] | PBM binding z-score [4] | PBM binding z-score [5] | PBM binding z-score [6] | PBM binding z-score [7] | PBM binding z-score [8] | PBM binding z-score [9]
1 | CAAACTAGGTCGCAGAGGTCAAAGTCCGTGCGTA | 4.96 | 6.18 | 5.62 | 2.9 | 6.96 | 4.19 | 1.67 | 7.14 | 5.86
2 | ATCTCTAGGTAAAGATAGTTCGGTGAATGCAAAT | -0.015 | 0.125 | 0.491 | 0.0249 | -0.171 | 0.322 | 0.197 | 0.244 | 0.151
3 | ATCTCTACGTAACCAAGTTCAGTGAATGCCGAAC | 1.18 | 0.251 | 0.741 | 0.846 | 0.369 | 0.592 | 0.325 | 1.17 | 2.27
4 | CCTTCTGGGCCATCAGGTCATTGATATCAACGTT | 2.61 | 2.3 | 2.36 | 0.59 | 1.46 | 3.19 | 2.98 | 1.81 | 1.83
5 | AGAATGAGATTATACGTAGATCAGGGAAGAAAGT | -0.466 | 0.0162 | 0.288 | -0.678 | -0.166 | -0.438 | -0.705 | -0.367 | 0.0852
6 | TAGCCTAGGTCAGATCGGGCCATTATACGCTATA | 2.15 | 2.48 | 3.68 | -0.0922 | 1.36 | 4.25 | 0.543 | 1.6 | -0.154
7 | CTCGAAAGGTCGGTTGAGGTGAGTATTCGGATAA | 2.52 | 2.59 | 2.91 | 1.01 | 2.25 | 4.98 | 1.25 | 2.16 | 0.522
8 | AGAATGTGGTTATTAAGATCAGGGAATTGCGGTC | 0.199 | -0.113 | 0.223 | -0.0893 | 0.0791 | 0.147 | 0.17 | 0.251 | 0.201
9 | CCTTACGGGTCACTCCAGGTTATAGAATCGGAGT | 3.06 | 4.57 | 4.54 | 1.91 | 4.61 | 5.18 | 0.576 | 4.17 | 1.39
10 | ACTAGCAGTCCAAGGGTCACTCAAGATTAGTCCG | 3.7 | 3.72 | 3.27 | 0.612 | 3.58 | 2.61 | 0.466 | 2.86 | 1.15
11 | CTGGAAAGGTCGTGCTCAGGTGAGTATACCAAAC | 2.76 | 5.06 | 3.97 | 1.91 | 4.95 | 4.09 | 0.923 | 3.1 | 0.759
12 | CCTACTGGACCAAAGGTCATTGATTCCAATGCTC | 4.9 | 5.27 | 4.97 | 1.85 | 6.4 | 3.46 | 1.67 | 5 | 3.18
13 | CTACCAAGGTGCACAAGGTCGTTGATTACTATTC | 1.71 | 1.29 | 0.782 | 1.8 | 1.42 | 2.14 | 1.21 | 3.17 | 2.73
14 | TCTAGTAGTTGATTAGGGCAACCGAAACAGCGGA | 0.439 | 0.0761 | -0.0123 | 0.339 | 0.492 | 0.48 | -0.325 | 0.217 | -0.315
15 | CCTACTGGGCCAAAAAGGTCTTTGATGCCGATAA | 0.452 | -0.217 | -0.013 | -0.428 | -0.121 | -0.113 | -0.671 | -0.154 | -0.382
16 | GCTTGTAGATCAAGGTTAAGGAAGACTAAGCTAA | 0.296 | 0.309 | 0.222 | -0.171 | 0.702 | 1.25 | -0.259 | 0.00298 | -0.459
17 | TCTTGTAGACCAACAGGAGGTTAAGAAAGATCGA | 0.694 | 0.411 | 0.151 | 0.322 | 0.799 | 0.789 | -0.614 | 0.492 | -0.388
18 | CCGACTGGGGCATAAGGTTACGATAAGCCAGCCC | 1.67 | 1.92 | 1.18 | -0.47 | 1.45 | 1.98 | 0.985 | 0.321 | -0.0834
